In PubChem BioAssay (Tox21):
Values joined by “and” are separate entries in the source; they are usually repeats but may differ in a detail not shown here. Identical values can stand only once. Records with an inconclusive call do not appear. A call without a number means that no potency is given here. Active and inactive are the calls of the source. Calls come from the whole dose curve; as a rule, active = well fitted activation curve with a large enough effect in the repeat runs; inconclusive = weak or mixed curves, or effect the other way; inactive = no such curve, though single readings can be large or run the other way.

Test: qHTS assay to identify small molecule agonists of the estrogen related receptor signaling pathway with the pleiotropic PPARgamma coactivator (PGC) from Tox21 10K library (AID 1224842); note: nearly all actives have a fitted effect of over 15% in size
Conditions: PGC/ERR reporter cell line, luciferase ONE-Glo, 18 h; series mostly up to 92.4 µM
Text: National Center for Advancing Translational Sciences [NCATS] NIH Chemical Genomics Center [NCGC] U.S. Environmental Protection Agency [EPA] National Institutes of Environmental Health Sciences [NIEHS] National Toxicology Program [NTP] Assay overview: Estrogen related receptors (ERRs), the first orphan nuclear receptors discovered, play an important role in the control of cellular energy metabolism. ERRs are required for high-energy production in response to the environmental challenges. The pleiotropic PPARgamma coactivator (PGC) is a major partner of ERR and a key regulator in energy homeostasis. Together they have been implicated in the etiology of metabolic disorders such as Type 2 diabetes and metabolic syndrome. ERR-alpha was also identified as an adverse marker for breast cancer progression; ERR-alpha-positive tumors have a poor prognosis. To screen and to identify environmental compounds that perturb the PGC/ERR signaling pathways could provide valuable information for potential therapeutic or preventive measures in the treatment of metabolic disease. For identifying PGC/ERR agonists, PGC/ERR cell line (provided by NTP) has been used to screen Tox21 10K library.
Assay Protocol Summary: The PGC/ERR cells were dispensed at 2,000 cells/5 ul/well in 1536-well white plates using a Multidrop dispenser. After the assay plates were incubated at a 37 C/5% CO2 incubator for 6 hours, 23 nL of compounds dissolved in DMSO, positive and negative controls or DMSO only was transferred to the assay plate by a pin tool. The plates were incubated at 37 C for 18 hours. 4 ul/well of One-Glo reagent was added into the assay plates using a Flying Reagent Dispenser. After 30-minute incubation at room temperature, the luminescence intensity in the plates was measured using a ViewLux plate reader.
Potency is the fitted concentration of half-maximal effect.

Question: Which Potency does the source give for Cc1ccc([N+](=O)[O-])c(C)c1 here?
Answer: Its Potency is “inactive”.

Question: With CN(C)CCCN1c2ccccc2Sc2ccc(Cl)cc21 as the molecule, how does the Potency read?
Answer: Its Potency is “inactive”.

Question: With IC(I)I as the molecule, how does the Potency read?
Answer: Its Potency is “inactive”.

Question: For c1ccc2cc3ccccc3cc2c1, which Potency is on record?
Answer: Its Potency is “inactive”.

Question: With COc1cc([C@H]2Oc3cc([C@H]4Oc5cc(O)cc(O)c5C(=O)[C@@H]4O)ccc3O[C@@H]2CO)ccc1O as the molecule, how does the Potency read?
Answer: The Potency was “inactive”.

Question: Which Potency does the source give for CCCCCC1C(=O)CCC1CC(=O)OC (stereo not given) here?
Answer: Its Potency is “inactive”.

Question: For CC(=O)[C@@]1(O)CC[C@H]2[C@@H]3C[C@H](C)C4=CC(=O)C=C[C@]4(C)[C@@]3(F)[C@@H](O)C[C@@]21C, which Potency is on record?
Answer: The Potency was “inactive”.

Question: Which Potency does the source give for CC(=O)Oc1c(C)c(C)c2c(c1C)CC[C@@](C)(CCC[C@H](C)CCC[C@H](C)CCCC(C)C)O2 here?
Answer: The Potency was “inactive”.

Question: For O=C1CCc2ccccc2O1, which Potency is on record?
Answer: Its Potency is “inactive”.

Question: With Nc1ccc2c(O)cc(S(=O)(=O)O)cc2c1 as the molecule, how does the Potency read?
Answer: The Potency was “inactive”.

Question: Which Potency does the source give for COc1ccc(C(=O)c2ccccc2O)c(O)c1 here?
Answer: The Potency was “inactive”.

Question: For CC(C)=CCO, which Potency is on record?
Answer: The Potency was “inactive”.

Question: Which Potency does the source give for C[C@]12CC[C@@H]3c4ccc(O)cc4CC[C@H]3[C@@H]1CC[C@H]2O here?
Answer: The Potency was “inactive”.

Question: With CCCCCCCCCCCCCO as the molecule, how does the Potency read?
Answer: Its Potency is “inactive”.

Question: Which Potency does the source give for OCCNCCO here?
Answer: The Potency was “inactive”.

Question: For Nc1ccc(O)c(N)c1, which Potency is on record?
Answer: The Potency was “inactive”.

Question: For CC[C@]12CCCN3CCc4c(n(c5ccccc45)[C@@](O)(C(=O)OC)C1)[C@@H]32, which Potency is on record?
Answer: The Potency was “inactive”.

Question: With NCCOCCO as the molecule, how does the Potency read?
Answer: The Potency was “inactive”.

Question: With Cc1ccc(S(=O)(=O)NCl)cc1 as the molecule, how does the Potency read?
Answer: The Potency was “inactive”.

Question: Which Potency does the source give for CC1=CC(C)(C)Nc2ccccc21 here?
Answer: The Potency was “inactive”.

Question: For OC[C@@H](O)[C@@H](O[C@@H]1O[C@H](CO)[C@H](O)[C@H](O)[C@H]1O)[C@H](O)[C@@H](O)CO, which Potency is on record?
Answer: The Potency was “inactive”.

Question: For O=C1OC2(c3ccccc31)c1cc(I)c(O)c(I)c1Oc1c2cc(I)c(O)c1I, which Potency is on record?
Answer: The Potency was “inactive”.

Question: For O=C(O)CCCCCCCCCCCC(=O)O, which Potency is on record?
Answer: Its Potency is “inactive”.

Question: For CNC[C@H](O)c1ccc(O)c(O)c1, which Potency is on record?
Answer: Its Potency is 1.54 µM (active) and 1.16 µM (active).

Question: With CC1(C)NC(=O)N(c2ccc([N+](=O)[O-])c(C(F)(F)F)c2)C1=O as the molecule, how does the Potency read?
Answer: Its Potency is “inactive”.

Question: For FC(F)(F)C(Cl)Br (stereo not given), which Potency is on record?
Answer: The Potency was “inactive”.

Question: Which Potency does the source give for Cc1ccc(C(C)(C)C)c(O)c1 here?
Answer: Its Potency is “inactive”.

Question: Which Potency does the source give for ClC/C=C/CCl here?
Answer: The Potency was “inactive”.

Question: Which Potency does the source give for c1ccc2c(c1)ccc1ncccc12 here?
Answer: The Potency was “inactive”.

Question: Which Potency does the source give for C/C=C/C(=O)N(CC)c1ccccc1C here?
Answer: Its Potency is “inactive”.

Question: For O=C(O)c1ccc(O)cc1, which Potency is on record?
Answer: Its Potency is “inactive”.

Question: With CCCCCC=O as the molecule, how does the Potency read?
Answer: The Potency was “inactive”.

Question: Which Potency does the source give for CN(C)/N=N/c1nc[nH]c1C(N)=O here?
Answer: The Potency was “inactive”.

Question: With C1CN(SSN2CCOCC2)CCO1 as the molecule, how does the Potency read?
Answer: The Potency was “inactive”.

Question: Which Potency does the source give for C=CCOC(=O)C(=C)C here?
Answer: The Potency was “inactive”.

Question: With [O-]/[N+](=N\O)c1ccccc1 as the molecule, how does the Potency read?
Answer: The Potency was “inactive”.

Question: For CC(=O)[C@H]1CC[C@H]2[C@@H]3CC=C4C[C@@H](O)CC[C@]4(C)[C@H]3CC[C@]12C, which Potency is on record?
Answer: The Potency was “inactive”.

Question: With CC(=O)O[C@]1(C(C)=O)CC[C@H]2[C@@H]3C=C(C)C4=CC(=O)CC[C@]4(C)[C@H]3CC[C@@]21C as the molecule, how does the Potency read?
Answer: The Potency was “inactive”.

Question: For CC1(C)OC(=O)NC1=O, which Potency is on record?
Answer: The Potency was “inactive”.

Question: Which Potency does the source give for Oc1c(Cl)ccc(Cl)c1Cl here?
Answer: The Potency was “inactive”.
